# Sampled rows, rich in hits. Any-hit rate of the full collection: about 7.3%.
# HCV inhibitor – HCV inhibition; Huh7.5.1 HCVcc-Cre infection, luciferase reporter, 44 h; 340,000 tested, 3.4% active; Potency, µM (doses to about 41.8 µM), usual class: inhibitors; active means well fitted inhibition curve with a large enough effect; inconclusive means small, poorly fitted or top-dose-only effect, or another doubt; inactive means no such curve, though single readings can be large or run the other way
#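 Infectious HCV cell culture screen: compound-treated cells (1,000/well, pre-plated 4 h) are infected with HCVcc-Cre at roughly 0.5 moi and grown 44 h. Infection is quantified by luciferase signal after 15 min substrate incubation at room temperature.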
# HCMV inh – human cytomegalovirus inhibition. HFF cells, HCMV-luciferase reporter, 72 h; active compounds read low. activity change, negative = inhibition, % at 57.5 µM. 410,000 tested, 4.5% active. AID 1259415; in the data active means activity change below about -60%; inconclusive means no clear call, values can overlap the other calls; inactive means above about -39%
#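 Compounds were evaluated in HFFs infected with an HCMV luciferase reporter virus (MOI 1 PFU/cell). Luciferase in lysates collected 72 h post infection served as the replication measure.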
# VACV mCherry inh – inhibitors of vaccinia virus infection (mCherry reporter signal); Vaccinia virus mCherry reporter infection, fluorescence; 310,000 tested, 0.63% active; Potency, µM (titrated, usually from 36.5 µM), hits mostly inhibitors; calls by dose curve; tested in A549 cells; further: nearly all actives have a fitted effect of over 35% in size
# FMDV antiviral – foot and mouth disease virus antiviral activity; Potency, µM (highest dose often 57.9 µM), most hits filed as inhibitors; 410,000 tested, 1.2% active; FMDV antiviral cell-based qHTS; calls by dose curve; tested in HEK293T cells; further: read-out not given here; nearly all actives have a fitted effect of over 45% in size
# Vaccinia Venus – inhibitors of vaccinia virus (Venus reporter); Vaccinia virus Venus reporter expression, fluorescence; Potency, µM (doses to about 36.5 µM), usual class: inhibitors; 330,000 tested, 0.46% active; calls by dose curve; tested in A549 cells; further: nearly all actives have a fitted effect of over 30% in size
# Hits are given with their value; . = inactive; ? = inconclusive; / = not tested or not shown; + = active, no number; ! = repeats disagree; [ ] = another dose, or the depositor's remark.
SMILES,HCV inhibitor,HCMV inh,VACV mCherry inh,FMDV antiviral,Vaccinia Venus
O=C(CCl)N(c1ccccc1)c1c[nH]c2ccccc12,1.3µM,-103,?,?,?
C/C(=C\COc1cc(=O)[nH]c2ccccc12)CCC(O)C(C)(C)O (stereo unspecified),0.32µM,.,.,.,.
Cc1cc(NC(=O)Nc2cccc([N+](=O)[O-])c2)no1,.,?,/,.,/
Cc1ccc(/C=C/C(O)=C2/C(=O)N(C)C3(C)CC2c2ccccc2O3)cc1 (stereo unspecified),?,-98,?,14µM,?
Cc1cc(C(=O)N/N=C2\CC(=O)CC(C)(C)C2)c(C)n1-c1ccc(F)cc1,.,-64,.,.,.
COc1ccc(OC)c2sc(NC(=O)C3CC3)nc12,?,.,.,.,.
COc1cc(C2c3cc4c(cc3OC(N3CCCC3)C2C)OCO4)cc(OC)c1O (stereo unspecified),?,.,.,.,.
Cc1ccc(N=CC2=C(O)CC(c3ccccc3Cl)CC2=O)cc1 (stereo unspecified),.,.,/,.,/
CCN(CC)S(=O)(=O)c1cc(NC(=O)[C@@H](NC(N)=O)C(C)C)ccc1C,.,.,.,.,.
CCCCNC(=O)c1cc2c(=O)n3cccc(C)c3nc2n(Cc2ccccc2)c1=N,?,.,.,/,.
CC1(C)CC(NC(=O)COc2ccccc2Cl)CC(C)(C)N1,.,?,/,.,/
O=C(C[C@H]1C[C@H](C(=O)N2CCOCC2)[C@@]2(CCC3CCCC3)c3[nH]c4cc(-c5ccco5)ccc4c3CCN2C1=O)NCCCn1ccnc1,.,-90,.,.,10µM
O=C(Nc1ccc(Cc2ccncc2)cc1)c1ccc(Cl)c([N+](=O)[O-])c1,.,.,/,28µM,.
N#CC1=C(SCC(=O)c2ccc(Br)cc2)NC2=C(C(=O)CCC2)C1c1ccco1 (stereo unspecified),4.5µM,.,?,?,?
Cc1ccc(-n2nnnc2Sc2nc([N+](=O)[O-])nn2C)c(C)c1,.,-70.1,/,.,?
COc1ccc(CCNC(=O)c2cc3c(=O)n4ccccc4nc3n(CCN3CCOCC3)c2=N)cc1,?,.,.,.,.
O=C(CSCc1cnn(-c2ccccc2)c1-n1cccc1)NCc1ccc(F)cc1,/,.,.,.,.
COc1ccc(OC)c(NC(=O)NNS(=O)(=O)c2ccc(C)cc2C)c1,.,-62.0,.,.,.
COc1ccc(C(c2c(O)cc(C)n(Cc3ccco3)c2=O)N2CCCCC2)cc1OC (stereo unspecified),/,.,.,.,.
CSCCC(NS(=O)(=O)c1ccc(Br)cc1)C(=O)OCC(=O)NC1CC1 (stereo unspecified),.,-65,.,.,.
CCN1/C(=C/C=C/c2oc3ccc(-c4ccccc4)cc3[n+]2CC)Oc2ccc(-c3ccccc3)cc21,0.89µM,-97,.,8.9µM,/
CC(=C/c1ccccc1)/C=N/n1c(-c2ccncc2)n[nH]c1=S,.,?,.,.,.
COc1ccc(CN(C)C(=O)c2ccc(OCC(=O)Nc3cccc(C(F)(F)F)c3)c(OC)c2)c(OC)c1,0.56µM,-83,.,?,?
CCOc1cc(C2Nc3ccccc3C(=O)N2Cc2ccco2)ccc1O (stereo unspecified),/,/,.,/,.
CCOc1c(C(N)=O)c(-c2ccccc2)c2c(=O)[nH]c3ccccc3n12,.,-60,/,.,.
SMILES,HCV inhibitor,HCMV inh,VACV mCherry inh,FMDV antiviral,Vaccinia Venus
NS(=O)(=O)c1ccc(Nc2nc(-c3ccc(O)cc3O)cs2)cc1,.,-91.0,.,?,.
Cc1ccc(O)c(NC(=O)COCc2cc(-c3ccco3)on2)c1,/,+,.,.,.
O=C(O)c1cccc2nc3ccccc3nc12,.,-63,?,.,.
CCOC(=O)c1ccc2c(c1)n(CC)c(/C=C/N(C)c1ccccc1)[n+]2CC,?,-99.9,.,?,.
O=C(Nc1ccc(S(=O)(=O)N2CCOCC2)cc1)c1ccc(S(=O)(=O)N2CCOCC2)cc1,.,.,.,.,.
Cc1nc2ccccc2nc1/C=C/c1ccc(N(C)C)cc1,/,/,.,/,.
O=C1CN(C(=O)c2ccc(Cl)cc2Cl)C(c2ccc(F)cc2)c2cc(F)ccc2N1 (stereo unspecified),/,.,.,.,.
CCc1nc(N=Nc2c(O)[nH]c3ccccc23)c2c3c(sc2n1)CCC3,?,?,16µM,.,10µM
O=C(NCc1ccccn1)Nc1cc(Cl)ccc1Cl,.,-67,/,.,/
O=C(Nc1ccc([N+](=O)[O-])cc1)C(=O)Nc1cccc(C(=O)O)c1,.,.,/,10µM,/
O=C(C1CCC(C(=O)N2CCCCC2)CC1)N1CCCCC1 (stereo unspecified),.,-60.6,/,.,.
O=C(Nc1ccc(S(=O)(=O)N2CCCC2)cc1)c1ccc(CN2CCOCC2)cc1,6.3µM,-81,.,16µM,.
Cc1cccc(S(=O)(=O)c2cn(Cc3ccc(F)cc3)c3cc(N4CCCCC4)c(F)cc3c2=O)c1,/,.,.,.,.
Cc1ccc(-c2cnn(-c3cccc(C(F)(F)F)c3)c2N)cc1,11µM,.,/,.,/
Cc1ccc(NC(=O)C2CCN(S(=O)(=O)c3ccc4c(c3)NC(=O)C(C)S4)CC2)c(Cl)c1 (stereo unspecified),11µM,.,/,18µM,/
O=C(COc1ccc(S(=O)(=O)N2CCOCC2)cc1)Nc1ccc(Br)cc1,10µM,.,/,?,/
CN1CCN(c2nc(-c3ccc4c(c3)OCO4)nc3ccccc23)CC1,/,/,/,.,/
COc1ccc2c(c1OC)C(=O)OC2N1C(=O)CC[C@H]1C(=O)NCC1CCCO1 (stereo partly specified),0.56µM,.,.,.,.
COc1ccc(NC(=O)COC(=O)c2c(F)cccc2Cl)cc1OC,/,.,/,/,/
CCc1cc(=O)oc2cc3occ(C)c3cc12,?,.,.,.,.
Cc1ccc(NC(=O)OC(C)N2CCCCC2)cc1NC(=O)OC(C)N1CCCCC1 (stereo unspecified),25µM,.,.,.,.
CC(=O)c1cccc(NCC(=O)Nc2cc(S(=O)(=O)N3CCCCC3)ccc2C)c1,11.2µM,.,.,.,.
CCOC(=O)c1ccccc1NC(=O)Cn1c(=O)n(CCCC(=O)NCc2ccc3c(c2)OCO3)c(=O)c2ccccc21,/,.,.,.,.
Cc1oc(-c2ccc(Cl)cc2)nc1CN1CCCN(C(=O)c2ccco2)CC1,?,.,.,?,.
Cc1nc2cnc(N3CCN(C)CC3)nc2n(C2CC2)c1=O,/,/,/,.,/
SMILES,HCV inhibitor,HCMV inh,VACV mCherry inh,FMDV antiviral,Vaccinia Venus
COc1ccc(-c2cc3ccccc3nc2N)cc1OC,11µM,.,/,?,/
CCOc1ccccc1C(=O)N1c2ccccc2Sc2ccccc21,11.2µM,.,/,.,.
O=[N+]([O-])c1cnc(Sc2ccncn2)s1,7.08µM,-99.3,/,39.8µM,/
Cc1nnc(NC(=O)CSCc2cc(=O)c3ccc(C)c(C)c3[nH]2)s1,/,.,.,.,.
O=C(COc1ccc([N+](=O)[O-])cc1)Nc1cccc2cccnc12,/,.,.,.,.
CN(Cc1ccc(OC(F)F)cc1)C(=O)C1CCN(S(=O)(=O)c2ccc3c(c2)OCCO3)CC1,6.31µM,.,/,?,/

# Screening data (PubChem BioAssay)
